Measurements from article PMC4336329 (PLoS ONE, 2015).
The whole screen tested about 310,000 compounds, of which about 14,000 (4.5%) showed an effect of 50% or more. Effects have a minus sign here. Only a selection was taken, and strong results are over-represented in it overall.

Molecular target: human ether-à-go-go-related gene (hERG) potassium channel (human, UniProt Q12809)
Assay: primary screen, population patch clamp on CHO cells stably expressing hERG; higher = less effect of the substance
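Further: peak tail current of the secondary pulse compared with the same well before compound.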

Chain of human ether-à-go-go-related gene (hERG) potassium channel (Q12809 whole entry, looked up): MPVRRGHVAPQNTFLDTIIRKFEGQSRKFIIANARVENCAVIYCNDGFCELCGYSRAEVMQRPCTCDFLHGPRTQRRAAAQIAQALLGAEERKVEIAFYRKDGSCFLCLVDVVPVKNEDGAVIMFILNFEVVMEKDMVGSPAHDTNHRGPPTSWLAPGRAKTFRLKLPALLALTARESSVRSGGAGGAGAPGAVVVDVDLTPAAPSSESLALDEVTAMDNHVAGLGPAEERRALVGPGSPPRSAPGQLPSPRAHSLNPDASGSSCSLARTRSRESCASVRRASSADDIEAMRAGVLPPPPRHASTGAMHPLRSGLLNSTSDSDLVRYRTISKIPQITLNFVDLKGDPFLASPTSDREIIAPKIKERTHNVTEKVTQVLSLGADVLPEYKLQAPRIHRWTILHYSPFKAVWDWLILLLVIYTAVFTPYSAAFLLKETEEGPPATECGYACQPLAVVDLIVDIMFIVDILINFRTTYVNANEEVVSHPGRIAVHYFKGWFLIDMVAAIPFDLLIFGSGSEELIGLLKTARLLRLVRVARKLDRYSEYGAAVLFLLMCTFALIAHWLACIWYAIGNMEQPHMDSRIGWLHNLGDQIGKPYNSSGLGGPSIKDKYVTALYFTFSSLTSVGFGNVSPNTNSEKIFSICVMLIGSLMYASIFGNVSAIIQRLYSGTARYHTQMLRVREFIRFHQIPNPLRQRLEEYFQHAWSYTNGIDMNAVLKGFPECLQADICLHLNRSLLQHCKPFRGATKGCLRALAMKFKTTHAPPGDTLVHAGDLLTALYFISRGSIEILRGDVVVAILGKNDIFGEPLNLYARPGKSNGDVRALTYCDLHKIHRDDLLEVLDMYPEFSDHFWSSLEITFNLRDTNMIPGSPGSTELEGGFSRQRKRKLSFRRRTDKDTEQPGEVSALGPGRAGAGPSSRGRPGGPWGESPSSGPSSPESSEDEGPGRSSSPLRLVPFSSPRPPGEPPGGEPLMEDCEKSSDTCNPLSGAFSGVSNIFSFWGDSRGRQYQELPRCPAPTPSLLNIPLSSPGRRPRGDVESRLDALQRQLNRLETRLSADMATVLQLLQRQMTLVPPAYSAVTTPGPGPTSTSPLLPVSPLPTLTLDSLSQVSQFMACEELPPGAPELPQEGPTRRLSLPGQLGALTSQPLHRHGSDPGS

Row | SMILES | hERG current change (%, negative = inhibition) at 10uM [%]
1 | CCCCCc1cc(=O)oc2c(C(CCN3CCCC(C)C3)c3ccc(N(C)C)cc3)c(OC)cc(OC)c12 (stereo not shown) | 6.65
2 | O=C(COc1ccc(-n2ccnc2)cc1)Nc1cccc(Cl)c1 | -38.9
3 | CCOC(=O)COc1ccc(Oc2nc(C)cc(OC)n2)nn1 | -7.8
4 | Nn1cnnc1SCC(=O)N1CCc2ccccc2C1 | -12.8
5 | CCn1c(CN2CCN(c3ccc(Cl)cc3)CC2)nc2ccccc21 | -55.3
6 | c1c(C2CCCCC2)n[nH]c1CN1CCCCC1 | -53.9
7 | COc1cc(C(=O)NCCCn2ccnc2)cc(OC)c1OC.Cl | 20.6
8 | Nn1c(SCc2ccc(Br)cc2)nnc1-c1ccccn1 | 17.5
9 | CCOc1ccccc1N1CCN(C(=O)COc2ccc3c(C)cc(=O)oc3c2)CC1 | -6.28
10 | CCc1cc2c(=O)[nH]c(Cc3ccc(OC)cc3)nc2s1 | 2.16
11 | Cc1cccc(OCc2n[nH]c(=S)n2-c2ccccc2)c1 | 10.1
12 | CCOc1ccc2[nH]c3c(NCCN(CC)CC)ncnc3c2c1 | -71.6
13 | O=C1OCCC1Sc1nc2cc(Cl)ccc2n1Cc1ccccc1 (stereo not shown) | -63.9
14 | O=C(Nc1ccccc1)N1CCC(n2c(=O)[nH]c3ccccc32)CC1 | -8.18
15 | c1ccc(CN2CCCC3(CCCN(Cc4nc(CC5CC5)no4)C3)C2)cc1 (stereo not shown) | -52.1
16 | COc1ccccc1N/C(=N/S(=O)(=O)c1ccc(C)cc1)c1ccccc1 | -31
17 | Nc1c(N(C(=O)Nc2ccc(Cl)c(Cl)c2)C2CCCC2)c(=O)[nH]c(=O)n1Cc1ccccc1 | 24.7
18 | O=C(COc1coc(CN2CCc3ccccc3C2)cc1=O)Nc1ccc([N+](=O)[O-])cc1 | -31.7
19 | Cc1ccc(OCC(=O)N2N=C(c3ccc(Cl)cc3)CC2c2ccco2)c([N+](=O)[O-])n1 (stereo not shown) | -63.3
20 | COc1ccc(OC)c(Nc2ccc(Nc3cc(OC)ccc3OC)nn2)c1 | -2.07

Row | SMILES | hERG current change (%, negative = inhibition) at 10uM [%]
21 | COc1ccc(CCN(C)C2CCCN(S(=O)(=O)c3ccccc3)C2)cc1OC (stereo not shown) | -77.2
22 | Cc1ccc(F)cc1CNC(=O)c1cc(COc2ccc3ncccc3c2)on1 | 5.04
23 | Cc1ccc(C)c(SCC(=O)Nc2ccc(C)c(S(=O)(=O)N3CCOCC3)c2)c1 | -13.4
24 | COc1ccc(-c2nc(Cn3c(SCc4cccc(F)c4)nc4ccncc43)c(C)o2)cc1OC | -62.4
25 | COc1ccccc1-c1nnc(SCc2nc3ccccc3s2)n1C | -17
26 | CC[C@H]1CC2CN3CCc4c([nH]c5ccccc45)C(C(=O)OC)(C2)C13.Cl (stereo partly shown) | -2.97
27 | CCSc1ccc2c(c1)N(CCCN1CCN(C)CC1)c1ccccc1S2.O=C(O)CC(O)C(=O)O | -54.2
28 | COc1cccc(CSc2nnc(CSc3nc4nc(C)cc(C)n4n3)s2)c1 | -54.4
29 | CCn1c(SCC(=O)Nc2cccc(S(=O)(=O)N(C)c3ccccc3)c2)nnc1C1CC1 | -44.1
30 | Cc1cccc(Cl)c1NC(=O)N1CCCN(c2nc3ccc(Cl)cc3s2)CC1 | -20.6
31 | CN1CCN(C(=O)CN(CCc2ccccc2)S(C)(=O)=O)CC1 | 11
32 | CCOC(=O)c1c(-c2ccc(C)cc2)csc1NC(=O)CCN1CCOCC1 | -42.1
33 | O=C(c1ccccc1)C(Nc1ccccn1)c1ccccc1 (stereo not shown) | 1.36
34 | COc1ccc([C@H]2CC(=O)C=C(c3cccc4c3Oc3ccccc3S4)C2)cc1 | -28.4
35 | O=C(/C=C/c1ccccc1Cl)N(Cc1ccc(Cl)cc1)C1CCS(=O)(=O)C1 (stereo not shown) | 1.48
36 | O=[N+]([O-])c1ccc(Cc2ccccn2)cc1 | -15.7
37 | O=C(c1cccn2c(=O)c3cc(Cl)ccc3nc12)N1CCOCC1 | -52.9
38 | CCN1C(=O)/C(=C2/C=CC=CN2C)SC1=S | -35.2
39 | COc1ccc(F)cc1C(=O)C1CCCN(C(=O)c2ocnc2C)C1 (stereo not shown) | -10.1
40 | CCN(CC)CCNC(=O)CCc1c(C)nc2c(c(C)nn2-c2ccc(C)c(C)c2)c1C | -62.3

Row | SMILES | hERG current change (%, negative = inhibition) at 10uM [%]
41 | Cc1c(Cl)cccc1-c1ccc(CNCc2ccccn2)o1.Cl | 8.15
42 | Cl.OCCN1CCN(CC(O)COc2ccc(-c3ccccc3)cc2)CC1 (stereo not shown) | -45.9
43 | O=C(O)C(=O)O.c1ccc(OCCCN2CCCC2)cc1 | -7.18
44 | CCN1CCN(C2=C(NS(=O)(=O)c3ccccc3)C(=O)c3ccccc3C2=O)CC1 | -5.21
45 | C=CCn1c(SCc2ccc(C(=O)O)cc2)nc2sc(C)c(C)c2c1=O | -4.36
46 | COc1cc(CNC2CCCC2)c(Br)cc1OC1CCCC1.Cl | -45.9
47 | CC(O)(C#CCN1CCCCC1)c1ccccc1 (stereo not shown) | 1.9
48 | COC(=O)CCCC1=CC2=CC(=O)C(C)(OC(=O)c3cccs3)C(=O)C2=CN1CCCCO (stereo not shown) | 3.74
49 | COc1ccc(-c2ccc(SCC(=O)N3c4ccccc4CC3C)nn2)cc1OC (stereo not shown) | -4.75
50 | CCOC(=O)C1(CCOc2ccccc2)CCN(Cc2ccc(C#CCCO)cc2)CC1 | -53.3
51 | COc1ccc(/C=C/C(=O)NCCOc2ccc(C)cc2)cc1 | 6.3
52 | Cc1cc(C)n(-c2nnc(C)n2NS(C)(=O)=O)n1 | 14.6
53 | C/C(=N\NC(=O)CCc1ccc(S(=O)(=O)N2CCOCC2)cc1)c1ccc(Br)cc1 | 6.98
54 | Cc1cc(N2CCCC2)nc2c(C)cccc12 | -21.6
55 | CC(=O)Nc1nc2ccccc2[nH]1 | -0.326
56 | O=C(NCCOc1ccccc1F)c1cc([N+](=O)[O-])ccc1N1CCOCC1 | -45.1
57 | Fc1ccc(/C=N/c2c(-c3ccc(F)cc3)nc3n2CCS3)cc1 | -4.46
58 | CCOc1ccccc1N1CC(C(=O)Nc2ccc(S(=O)(=O)N3CCCCC3)cc2)CC1=O (stereo not shown) | -3.91
